# Measurements reported in PubChem BioAssay (Tox21).
# Results filed as inconclusive are left out. Values without a mark were called inactive. Active and inactive are the calls of the source. The call rests on the fitted dose curve; in most records, active means well fitted inhibition curve with a large enough effect in the repeat runs; inconclusive means weak or mixed curves; inactive means no such curve, though single readings can be large or run the other way.
# Biological target: Cytochrome P450 2D6 (Homo sapiens) (UniProt P10635)
# Experiment: Cytochrome P450 Family 2 Subfamily D Member 6 (CYP2D6) small molecule antagonists: luciferase reporter qHTS assay (AID 1671196); further: nearly all actives have a fitted effect of over 50% in size
# Details: P450-Glo CYP2D6 enzyme assay, luciferin luminescence, 1 h; series mostly up to 115 µM; activity change, negative = inhibition: at the top concentration
# Source text: U.S. Tox21 Program National Center for Advancing Translational Sciences [NCATS] U.S. Environmental Protection Agency [EPA] National Institutes of Environmental Health Sciences [NIEHS] National Toxicology Program [NTP] U.S. Food and Drug Administration [FDA] Tox21 Assay Overview: Cytochrome P450 (CYP) enzymes are membrane-bound hemeproteins that play a key role in metabolism of drugs and xenobiotics. Evaluation of the effect of chemicals on CYP isozymes is useful to minimize the adverse drug reactions and toxicities in drug development process. Tox21 chemicals were tested for their effect on CYP enzyme activities by using P450-Glo (TM) screening systems (Promega Corporation, Madison, WI). These systems provide a luminescent method containing proluciferin substrates and are converted to luciferin products by CYP isozymes. The luciferin products formed are detected with a luciferin detection reagent, and the amount of light produced is proportional to CYP activity. P450-Glo (TM) CYP2D6 screening system (Catalog. No. V9890) was used to detect the compounds that interfere in CYP2D6 activity.
# Tox21 Assay Protocol Summary: Two ul of enzyme-substrate mix was dispensed into medium binding white/solid 1536-well plates (Greiner Bio-One North America Inc., Monroe, NC) using a BioRaptr Flying Reagent Dispenser (FRD, Beckman Coulter, Brea, CA). […] The assay plates were incubated at room temperature for 10 min. Then 2 ul of NADPH regeneration solution was added to each well of the assay plates using an FRD and incubated at room temperature for 1 h. The reaction was stopped by adding 4 ul of detection reagent using an FRD and after 20 min incubation at room temperature the luminescence signal was measured using a ViewLux plate reader (Perkin Elmer, Shelton, CT). Data were expressed as relative luminescence units.
# On the % scale 0 is the no-effect control and ±100 the full control effect; potency means the concentration at half of the fitted maximal effect.
# Chain of Cytochrome P450 2D6 (Homo sapiens) (P10635 whole entry, looked up): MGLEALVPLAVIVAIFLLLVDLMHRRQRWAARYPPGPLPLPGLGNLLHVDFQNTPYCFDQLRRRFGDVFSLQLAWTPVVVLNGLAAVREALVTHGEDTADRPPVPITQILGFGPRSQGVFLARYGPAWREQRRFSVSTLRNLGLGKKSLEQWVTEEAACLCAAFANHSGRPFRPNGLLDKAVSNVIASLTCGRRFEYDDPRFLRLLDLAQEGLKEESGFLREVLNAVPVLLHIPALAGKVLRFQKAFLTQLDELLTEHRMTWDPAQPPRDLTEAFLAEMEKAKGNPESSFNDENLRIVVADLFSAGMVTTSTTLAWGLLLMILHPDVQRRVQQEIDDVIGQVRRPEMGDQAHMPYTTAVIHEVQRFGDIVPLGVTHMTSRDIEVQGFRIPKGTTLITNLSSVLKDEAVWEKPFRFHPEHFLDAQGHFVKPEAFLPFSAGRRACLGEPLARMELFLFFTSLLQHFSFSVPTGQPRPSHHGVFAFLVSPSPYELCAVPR
Compound,"activity change, negative = inhibition",Potency
O=C(O)CCc1nc2ccccc2[nH]1,-22.1% [at 53 µM],
Nc1nc(Cl)nc2c1ncn2[C@H]1C[C@H](O)[C@@H](CO)O1,-1.52%,
Cc1cc(C)n(CO)n1,-2.72%,
CCCCOC(=O)CC#N,,5.27 µM (active)
Cc1c(Cl)cccc1Nc1ccccc1C(=O)O,-6.49% [at 53 µM],
CC1(C)[C@@H]2CC[C@]3(C2)[C@@H]1C(=O)CCC3(C)C,,31.7 µM (active)
CCCCCCCCC(=O)OCC(C)OC(=O)CCCCCCCC (stereo not given),-15.4%,
O=C(O)c1cc(C(=O)O)cc([N+](=O)[O-])c1,-14.3%,
CCOc1ccccc1O,2.6%,
COc1ccnc2c1CCCCC2S(=O)c1nc2ccccc2[nH]1 (stereo not given),,0.436 µM (active)
C=CCCC,2.25%,
c1ccc(-c2ccc(-c3ccccc3)cc2)cc1,-3.95% [at 23.6 µM],
O=c1c2ccccc2oc2ccccc12,-17.2%,
C[C@@H](O)[C@H]1C(=O)N2C(C(=O)O)=C(S[C@@H]3CN[C@H](CNS(N)(=O)=O)C3)[C@H](C)[C@H]12,-1.6% [at 53 µM],
CC(C)NC(=O)c1ccccc1N,-9.66%,
CC(=O)CC/C=C(\C)CC/C=C(\C)CC/C=C(\C)CCC=C(C)C,-2.57% [at 53 µM],
C[C@H](N)C(=O)N[C@@H](C)C(=O)NC1[C@H]2CN(c3nc4c(cc3F)c(=O)c(C(=O)O)cn4-c3ccc(F)cc3F)C[C@@H]12 (stereo not given in full),-6.81% [at 53 µM],
O=C(OCCN1CCOCC1)c1cccnc1Nc1cccc(C(F)(F)F)c1,-18.8% [at 53 µM],
CCCC1CCCC(=O)O1 (stereo not given),-14.6%,
O=C(O)CNc1ccccc1,-12.4%,

Compound,"activity change, negative = inhibition",Potency
C(/C=C/C=C/Nc1ccccc1)=Nc1ccccc1,,71 µM (active)
CCC1=C(C)CN(C(=O)NCCc2ccc(S(=O)(=O)NC(=O)NC3CCC(C)CC3)cc2)C1=O (stereo not given),-1.41% [at 53 µM],
CC(=O)Oc1cccc2c1C(=O)c1c(OC(C)=O)cc(C(=O)O)cc1C2=O,-2.37% [at 53 µM],
COc1ccc(/C=C/S(=O)(=O)NC(=O)c2ccc(C)cc2Cl)cc1,-16%,
CC/C=C\CCO,-1.25%,
CCOC(OCC)OCC,-4.65%,
CC(C)Oc1ccccc1O,0.181%,
NC(=O)c1ccccc1C(N)=O,,40.1 µM (active)
CC1=C(C)C(=O)C(C(CCCCCC(=O)O)c2ccccc2)=C(C)C1=O (stereo not given),-16.7% [at 53 µM],
Cc1ccc(S(=O)(=O)NC(=O)NC2CCCC2)cc1,-0.0306% [at 53 µM],
C1=COCCC1,-1.73%,
C[C@H]1C[C@H]2[C@@H]3CCC4=CC(=O)C=C[C@]4(C)[C@@]3(F)[C@@H](O)C[C@]2(C)[C@@]1(O)C(=O)COP(=O)(O)O,0.416%,
O=C(C1CCCCC1)N1CC(=O)N2CCCc3ccccc3C2C1 (stereo not given),-12.3% [at 53 µM],
COC(=O)/C=C/C(C)=C\C=C\C(C)=C\C=C\C=C(C)\C=C\C=C(C)\C=C\C(=O)O,,39.9 µM (active)
OCC(O)c1ccccc1 (stereo not given),-7.45%,
O=C(Nc1ccc2c(c1)Cc1ccccc1-2)C(F)(F)F,-6.61%,
O=C(O)c1ccc2c(c1)nc(C(=O)NC1CCN(C3CC3)CC1)n2Cc1cc(-c2ccc(Cl)s2)on1,-3.64% [at 23.6 µM],
O=C(O)c1c2ccccc2cc2ccccc12,-14.8%,
CC(C)(C)c1ccc(CCC=O)cc1,-0.331%,
Cc1cccc(C)c1NC(=O)CN1CCCC1,,15.5 µM (active)
